From PubChem
Only some compounds are listed: those with a hit (about 7.3% of all), similar ones and a draw of the others.
Tau fibril ThT: qHTS for Inhibitors of Tau Fibril Formation, Thioflavin T Binding; Microtubule-associated protein tau (Homo sapiens), P10636; recombinant tau K18 P301L, heparin-induced fibrillization, ThT fluorescence; Potency, µM (doses to about 57.4 µM), for inactives: at the top dose activity, negative = inhibition, hits mostly inhibitors; 270,000 compounds, 2.1% hits; note: nearly all actives have a fitted effect of over 55% in size
Target sequence (P10636 561-689 P618L limits assumed): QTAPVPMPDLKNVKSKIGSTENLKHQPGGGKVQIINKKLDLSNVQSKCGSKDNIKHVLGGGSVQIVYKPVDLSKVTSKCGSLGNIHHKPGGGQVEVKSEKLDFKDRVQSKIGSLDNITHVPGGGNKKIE
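Using a mix of unlabeled (15 uM) and Alexa 594-labeled (0.24 uM) tau K18 P301L, heparin-triggered fibrillization over 6 hr at 37 C was scored by ThT fluorescence.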
RORgamma inh: qHTS for inhibitors of ROR gamma transcriptional activity; Potency, µM (series often up to 53.6 µM), without a hit: at the highest dose activity change, negative = inhibition, hits mostly inhibitors; Nuclear receptor ROR-gamma (Mus musculus), P51450; Drosophila S2 Gal4-RORgamma UAS-luciferase reporter, 20 h; AID 2551, 2010; 310,000 compounds, 5.4% hits; note: nearly all actives have a fitted effect of over 60% in size
Target sequence (P51450 whole entry, looked up, the tested form may be a part): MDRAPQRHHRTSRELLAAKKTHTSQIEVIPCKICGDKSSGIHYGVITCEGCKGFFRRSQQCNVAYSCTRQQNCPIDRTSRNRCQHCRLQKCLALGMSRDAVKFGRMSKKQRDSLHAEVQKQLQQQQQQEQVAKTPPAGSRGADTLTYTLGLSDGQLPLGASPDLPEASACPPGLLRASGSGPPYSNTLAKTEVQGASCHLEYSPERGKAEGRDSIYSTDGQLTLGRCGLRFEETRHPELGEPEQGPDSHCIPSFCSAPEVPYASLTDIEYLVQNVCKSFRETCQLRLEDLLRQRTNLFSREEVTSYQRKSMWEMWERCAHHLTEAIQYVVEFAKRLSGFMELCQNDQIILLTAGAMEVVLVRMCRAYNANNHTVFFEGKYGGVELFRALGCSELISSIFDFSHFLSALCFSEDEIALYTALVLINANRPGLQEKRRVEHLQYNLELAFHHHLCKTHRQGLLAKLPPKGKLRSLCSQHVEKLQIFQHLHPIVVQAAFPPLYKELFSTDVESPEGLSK
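Schneider cells (Drosophila), stable Gal4 DBD–ROR gamma + UAS-luc; 1 hr cmpd preincubation; Cu2+ induction 700 uM final; 20 hr ambient; luminescence.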
Gal4-VP16 FLuc: VP16 counterscreen qHTS for inhibitors of ROR gamma transcriptional activity. Drosophila S2 Gal4-VP16 UAS-luciferase, luminescence, 20 h. Potency, µM (series often up to 53.6 µM), inactives show at the top dose activity, negative = inhibition, actives largely listed as inhibitors. 310,000 compounds, 3.5% hits. AID 2546, 2010;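 note: Gal4-VP16 expression switched on by copper sulfate through the metallothionein promoter; nearly all actives have a fitted effect of over 50% in size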
Tau fluor counter: Counterscreen qHTS for Inhibitors of Tau Fibril Formation, Fluorescence Polarization. tau K18 P301L (four-repeat tau fragment) Alexa594 fluorescence, heparin fibrillization. Potency, µM (titrated, usually from 57.7 µM), without a hit: at the top dose activity change, negative = decrease. 280,000 compounds, 0.93% hits. AID 1463, 2008; note: nearly all actives have a fitted effect of over 55% in size
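Human K18 P301L tau (15 uM unlabeled plus 0.24 uM Alexa 594-labeled, final) in 100 mM sodium acetate pH 7 was mixed with compound and 20 uM heparin and incubated 6 hr at 37 C.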
Tau fibril FP: qHTS for Inhibitors of Tau Fibril Formation, Fluorescence Polarization. K18 P301L tau heparin fibrillization, Alexa594 FP, 6 h. Potency, µM (highest dose often 57.7 µM), inactives show at the highest dose activity, negative = inhibition, usual class: inhibitors. 280,000 compounds, 0.39% hits; note: nearly all actives have a fitted effect of over 55% in size
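Recombinant K18 P301L […], labeled with Alexa 594 at 0.24 uM over 15 uM unlabeled; heparin inducer 20 uM final; 37 C, 6 hr; FP endpoint.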
* marks the source's active call; other numbers are inactive results; u = inconclusive; x = no result shown; [ ] = remark or other dose. Calls come from the whole dose curve; as a rule, active = well fitted curve in the direction sought with a large enough effect; inconclusive = small, poorly fitted or top-dose-only effect, or another doubt; inactive = no such curve, though single readings can be large; an effect the other way counts as inactive or inconclusive. % is set by controls: 0 for no effect and ±100 for the full control effect; potency is the fitted concentration of half-maximal effect.

SMILES | Tau fibril ThT | RORgamma inh | Gal4-VP16 FLuc | Tau fluor counter | Tau fibril FP
Cc1ccc(NC(=O)CN(C)CC(=O)Nc2sc3c(c2C(N)=O)CCC3)cc1 | x | 15.8µM* | u | x | x
COc1ccccc1Cc1nc2ccccc2nc1SCC(=O)Nc1ccc2c(c1)OCO2 | 8.9% | x | x | -26.2% | -6.7%
O=C(NC1CCN(C(=S)NCCc2ccccc2)CC1)C1CC1 | 4.2% | 10µM* | u | -2.7% | -7.4%
CC(C)C(=O)NC(=S)N1CCc2ccccc21 | -1.6% | 8.91µM* | u | 2.6% | 5.1%
O=C(Nc1ccccc1)c1cn(-c2ccccc2)nc1-c1ccccc1 | -1.4% | x | x | -10.5% | -4.1%
O=C1c2ccccc2C(=O)N1c1cccc(-c2csc(Nc3ccc4c(c3)OCO4)n2)c1 | 8.91µM* | u | 4.5% | 7.94µM*[quencher] | u
COC(=O)C1=C(C)N(Cc2ccc(OC)cc2)C(=O)/C1=C\c1ccco1 | 25.1µM* | u | 6.8% | u | -5.6%
O=C(O)C1CCC(NSc2ccccc2[N+](=O)[O-])CC1 (configuration not stated) | 15.8µM* | -23.3% | -11.1% | -18.6% | 17.8µM*
COc1ccc(CNC(=S)Nc2cccc(C)c2C)cc1 | -13.6% | 2.51µM* | 7.94µM* | -16.0% | -4.5%
CCc1nnc(NC(=O)c2ccc(OC)cc2OC)s1 | -5.0% | 6.31µM* | 10µM* | -2.3% | 4.3%
Cc1cccc(-c2cc(C(=O)O)c3c(-c4ccc(F)cc4)[nH]nc3n2)c1 | u | x | x | -27.0% | -8.0%
CCn1c(C)c(C)c2cc(C(=O)NCc3ccc(OC)cc3OC)ccc21 | u | x | x | -20.8% | 9.9%
Cc1cc(/C=N/NC(N)=S)c(C)n1-c1ccc(Cl)c(Cl)c1 | u | 1.41µM* | 3.16µM* | -20.6% | 0.4%
O=C(NCCc1ccccc1)c1ccc(NCC2CCCO2)c([N+](=O)[O-])c1 (configuration not stated) | 15.8µM* | u | 4.3%[10 µM] | -19.9% | 10.2%
CCOc1ccc(Br)cc1S(=O)(=O)Nc1ccc(C(=O)OCC(=O)Nc2ccc(C#N)cc2)cc1 | -5.4% | 8.0% | -5.7% | u | 25.1µM*
CCCC(=O)NC(=S)Nc1ccccc1OC | -1.3% | 10µM* | u | -0.8% | 0.8%
CCCCCCCCCCCCCC(=O)OCC(COP(=O)([O-])OCC[N+](C)(C)C)OC(=O)CCCCCCCCCCCCC (configuration not stated) | x | 10.5% | -12.3% | x | x
COCCNC(=O)C1(C)C=CC2(CCCCC2)N1C(=O)c1ccccc1 (configuration not stated) | -0.6% | -1.0% | -7.2% | 2.2% | 4.9%
O=c1cc(-c2ccc(O)cc2)oc2c(O)c(O)c(O)c(O)c12 | 14.1µM* | -19.1% | -5.0% | u | u
CCOC(=O)c1c(C)oc2ncnc(N3CCN(c4cccc(Cl)c4)CC3)c12 | u | x | x | -21.9% | 0.7%
COc1ccc(-c2noc(CC(=O)Nc3ccc(Br)cc3C)n2)cc1 | 4.2% | x | x | 4.5% | -20.7%
C=CCN(CC=C)C(=S)NC(=O)c1ccc(OC)c(Br)c1 | -15.0% | 0.282µM* | 0.708µM* | -22.9% | -6.5%
CNC(=S)Nc1ccc(OCc2ccccc2)cc1 | -10.6% | 3.98µM* | u | -22.1% | -0.8%
Cc1nc(N)sc1N=Nc1ccc(F)cc1 | 8.91µM* | u | -1.0% | u | 10.6%
COc1ccc(C(=O)/C=C/c2ccccc2)cc1 | u | u | -7.0% | -18.0% | 1.0%
SMILES | Tau fibril ThT | RORgamma inh | Gal4-VP16 FLuc | Tau fluor counter | Tau fibril FP
CCn1cc(C2=NC(CCSC)CO2)c2ccccc21 (configuration not stated) | -6.4% | 7.94µM* | u | -10.5% | -3.1%
Clc1ccc(-n2nnnc2SCc2cn3ccccc3n2)cc1 | -8.9% | u | -21.7% | -9.8% | -0.5%
CCn1cc(C2=NC(CC(C)C)CO2)c2ccccc21 (configuration not stated) | -0.5% | 3.98µM* | u | -4.7% | 3.6%
Cc1ccc(NCC(O)C(O)C(O)CO)cc1C (configuration not stated) | -12.0% | -33.9% | -2.9% | -5.1% | -9.1%
COc1ccc(NC(=O)CCNS(=O)(=O)c2cccc3nsnc23)c(OC)c1 | x | -6.8% | 0.9% | x | x
COc1ccc(C(=O)N/N=C/c2cc3ccccc3[nH]c2=S)cc1 | 3.98µM* | 8.91µM* | 8.91µM* | u | -6.8%
CCCCCCCCCCn1ccc(=N)cc1 | 11.0% | 7.94µM* | u | 2.0% | 6.1%
COc1cc(OC)c2c(c1)OC1Cc3cc(OC)c(OC)cc3C2O1 (configuration not stated) | -14.6%[11.5 µM] | x | x | -18.7%[11.6 µM] | -0.9%[11.6 µM]
CCOc1ccccc1C(=O)N1CCC(c2nc3ccccc3o2)CC1 | -3.1% | x | x | -3.7% | -3.9%
COc1cc(C(=O)NCc2ccccc2)cc(Br)c1OC | 10.8% | 41.6% | -19.8% | 8.7% | -2.2%
O=C(N/N=C/c1ccc[nH]1)c1ccc([N+](=O)[O-])cc1 | u | 3.98µM* | 5.62µM* | -11.9% | 2.8%
Cc1c(Cl)cccc1NC(=O)CC1Oc2ccccc2NC1=O (configuration not stated) | 4.1% | -20.6% | -12.6% | -1.5% | -5.4%
CN1/C(=C\C(=O)c2ccco2)C(C)(C)c2ccccc21 | u | u | 10µM* | 18.1% | 3.1%
O=C(Nc1nnc(C2=COCCO2)o1)c1cccc(C(F)(F)F)c1 | x | 0.562µM* | 0.316µM* | x | x
CC(C)Oc1ccc(CN2CCCC(CO)(Cc3ccccc3)C2)cc1CO (configuration not stated) | x | -1.7% | 0.6% | x | x
CCCOCc1ccc(O)c2ncccc12 | 3.4% | 1.26µM* | 3.55µM* | 1.4% | -13.2%
O=C(Nc1ccc(Nc2ccccc2)cc1)Nc1ccccc1Cl | 3.98µM* | 1.0% | -8.8% | 3.98µM*[quencher] | u
CCOc1ccc(NC(=S)Nc2ccc(Br)cc2Cl)cc1 | u | 14.1µM* | u | -24.5% | 5.0%
Oc1ccc(Cl)cc1N=Nc1ccccc1 | x | 25.8% | 25.0% | x | x
NS(=O)(=O)c1ccc(NC(=S)NCc2cccs2)cc1 | -2.5% | 3.2% | 6.3% | -6.9% | 0.8%
O=[N+]([O-])c1ccc(N/N=C/c2ccccc2O)cc1 | x | u | -4.1% | x | x
CC(Cc1ccc(O)c(O)c1)C(C)Cc1ccc(O)c(O)c1 (configuration not stated) | u | -0.4% | -0.4% | 15.8µM*[quencher] | -2.4%
Cc1sc(N/N=C/c2ccco2)nc1-c1ccccc1 | u | 11.2µM* | u | u | 7.5%
COC(=O)Oc1ccc(/C=N/NC(=O)CSCc2ccc(Cl)cc2)cc1OC | -15.7% | -8.1% | 15.8µM* | u | -8.1%
O=C(CC1S/C(=N/N=C2CCCCCC2)NC1=O)Nc1ccc(Br)cc1F (configuration not stated) | x | 2.24µM* | 5.62µM* | x | x
O=C(Oc1cncc(Cl)c1)c1ccco1 | -15.1% | u | -5.2% | 7.7% | u
Nc1ccnc2c1ncn2[C@@H]1O[C@H](CO)[C@@H](O)[C@H]1O | 5.7% | x | x | 7.5% | 1.0%
